{
  "source": "PubChem BioAssay",
  "note": "Unmarked numbers belong to inactive results. The rule behind the calls is not given here.",
  "data": [
    {"target": "Pantothenate synthetase (Mycobacterium tuberculosis (strain ATCC 25618 / H37Rv)) (UniProt P9WIL5)", "sequence (P9WIL5 whole entry, looked up)": "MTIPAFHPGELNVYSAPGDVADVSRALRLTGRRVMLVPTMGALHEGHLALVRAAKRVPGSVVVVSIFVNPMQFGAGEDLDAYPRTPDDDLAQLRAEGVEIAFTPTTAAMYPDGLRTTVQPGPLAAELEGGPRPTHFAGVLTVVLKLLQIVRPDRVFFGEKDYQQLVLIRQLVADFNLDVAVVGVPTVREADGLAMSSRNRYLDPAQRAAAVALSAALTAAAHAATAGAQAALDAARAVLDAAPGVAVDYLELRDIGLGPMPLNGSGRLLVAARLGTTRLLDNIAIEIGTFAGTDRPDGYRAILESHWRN", "test": "Coupled enzyme confirmation of inhibitors against recombinant Mtb PanC (AID 375);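 note: 0% = full reaction with vehicle and 100% = no enzyme background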", "conditions": "coupled enzyme assay; at 10 µM, hits give high values", "units": {"inhibition": "%"}, "values": [
      {"smiles": "O=C1NC2=C(C(=O)CCC2)C(c2ccc3ncccc3c2)N1", "note": "(configuration not stated)", "inhibition": 0},
      {"smiles": "CCOC(=O)CSC1=C(C#N)C(c2ccc3c(c2)OCO3)CC(=O)N1", "note": "(configuration not stated)", "inhibition": 0},
      {"smiles": "CCOC(=O)N1CCC(NC(=O)C2CCC(Cn3c(=O)[nH]c4ccccc4c3=O)CC2)CC1", "note": "(configuration not stated)", "inhibition": 9},
      {"smiles": "COC(=O)c1ccccc1NC(=O)c1cc(-c2ccc(OC)c(OC)c2)on1", "inhibition": 0},
      {"smiles": "O=C1CCCN1Cc1ncnn1-c1ccccc1", "inhibition": 4},
      {"smiles": "C=CCn1c(SC(C)C(=O)NC2(C#N)CCCCC2)nnc1-c1ccc(OC)cc1", "note": "(configuration not stated)", "inhibition": 5},
      {"smiles": "CCOc1ccc(OCC)c(NC(=O)C2CCN(S(=O)(=O)c3cnc[nH]3)CC2)c1", "inhibition": 4},
      {"smiles": "CN(c1ccccc1)S(=O)(=O)c1ccc(C(=O)OCC(=O)NCc2ccco2)cc1", "inhibition": 5},
      {"smiles": "O=c1cc(CN2CCN(c3ccc(F)cc3)CC2)nc2sccn12", "inhibition": 0},
      {"smiles": "COc1cc(NC(=O)Cc2ccccc2OC)cc(OC)c1", "inhibition": 0},
      {"smiles": "O=C1NCC(COCc2ccccc2)O1", "note": "(configuration not stated)", "inhibition": 3},
      {"smiles": "O=S(=O)(NCCSc1ccccc1)c1cccs1", "inhibition": 0},
      {"smiles": "COc1cccc(-c2cc(C(=O)NCc3ccc(Cl)cc3)no2)c1", "inhibition": 0},
      {"smiles": "CCCCN(CCCC)CCn1cnc2c([nH]c3ccc(OC)cc32)c1=O", "inhibition": 4},
      {"smiles": "Cc1ccc(-c2nnn(CC(=O)N(CC(=O)NCC3CCCO3)c3ccccc3)n2)o1", "note": "(configuration not stated)", "inhibition": 3},
      {"smiles": "CCC(C(=O)Nc1ccccc1C(=O)N1CCCC1)N1C(=O)c2ccccc2C1=O", "note": "(configuration not stated)", "inhibition": 6},
      {"smiles": "CCCCn1c2c(c3ccccc31)CCc1nonc1-2", "inhibition": 1},
      {"smiles": "Cc1cccc2cc(CN(CC3CCCO3)C(=O)c3cnccn3)c(=O)[nH]c12", "note": "(configuration not stated)", "inhibition": 0},
      {"smiles": "CC[N+](C)(CC)CCOC(=O)C(O)(c1ccccc1)C1CCCCC1", "note": "(configuration not stated)", "inhibition": 0},
      {"smiles": "CCNc1nc(OC)nc(Oc2ccc(=O)n(-c3ccccc3)n2)n1", "inhibition": 4},
      {"smiles": "NS(=O)(=O)c1ccc(NC(=O)N[C@@H](Cc2ccccc2)C(=O)O)cc1", "inhibition": 0},
      {"smiles": "Cc1ccc(N(C(=O)c2ccncc2)C2C=CS(=O)(=O)C2)cc1", "note": "(configuration not stated)", "inhibition": 5}
    ]}
  ]
}
